Screening data as filed in PubChem.
A selection: hits, their analogues and other compounds. The true share with any hit is near 3.8%.
HSF1 inh: HSF1 inhibitors in luciferase reporter cells, primary screen, cell-based, NIH3T3, luminescence; NIH3T3-HGL HSE-luciferase, MG132-induced, luminescence 8 h; active compounds read low; activity change, negative = inhibition, % at 7.5 µM (by protocol); 0.77% of 300,000 active; AID 2098, 2009;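 active means more than half of replicate wells show activity change below -50%, luminescence cut by over half; inconclusive means some wells, but at most half, below -50%; inactive means no replicate well below -50%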;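 further: luciferase reports HSF-1 transcriptional activity via heat shock element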
HSF1 activator: HSF-1 activators, primary screen, NIH3T3-HGL cells, MG132 stress, luminescence, single point. NIH3T3-HGL HSF-1 luciferase reporter, 8 h; 100% = twice DMSO control signal. activation, % at 9 µM. 1.7% of 300,000 active. AID 504408, 2011;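 active means mean replicate activation of at least 50% with a set share of replicates each reaching 50%; inconclusive means only one of those two conditions met; inactive means mean below 50% and too few replicates reaching it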
esBAF inh: Bmi1 luciferase reporter increase in mESCs, primary screen, esBAF inhibitor project, mouse ES cells, Bmi1 luciferase knock-in, single point; 24 h; 100% = twice the neutral-well signal; 2% of 350,000 active; AID 602393, 2012; reporter increase, % at 12.5 µM; in the data active means activation above about 40%; inconclusive means no clear call, values can overlap the other calls;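 further: a rise in the Bmi1 reporter signal indicates esBAF inhibition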
MITF act: activators of MITF-driven TRPM1 promoter reporter, primary screen, cell-based, SK-MEL-5, luciferase, single point | SK-MEL-5 TRPM1-promoter luciferase, 24 h; % of positive control, neutral wells = 0 | activation, % at 12.5 µM | 0.75% of 300,000 active | AID 588334, 2011;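 active means mean activation of at least 80% with every replicate also reaching 80%; inconclusive means mean reaches 80% but some replicate falls short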
Wnt act: Wnt/beta-catenin pathway activators, primary screen, cell-based, plate reader, single point | Wnt/beta-catenin reporter cell assay, activator | activation, % at 9.35 µM | 1.2% of 300,000 active | AID 743398, 2014; in the data active means activation above about 30%, passing the limit was not always enough; inconclusive means no clear call, values can overlap the other calls
Each line names hits and unclear results; the compound was inactive in the other large screens.

O=C(CCl)N1c2ccccc2Oc2ccc3ccccc3c21	esBAF inh 50 (no result: HSF1 inh, HSF1 activator)
O=C1CC(N2CCC(c3nc4ccccc4[nH]3)CC2)C(=O)N1c1ccccc1F (stereo unspecified)	HSF1 activator 177
CCCn1c(C)cc(C(=O)CN2C(=O)c3ccccc3C2=O)c1C	Wnt act 43 (no result: esBAF inh)
O=C(NCCc1ccccc1)c1ccc2c(c1)OCCCO2	HSF1 inh -83
C[C@H](CO)N1C[C@H](C)[C@H](CN(C)C(=O)NC2CCCCC2)Oc2ccc(NC(=O)CCCCCC(=O)Nc3ccccc3N)cc2CC1=O	none (no result: HSF1 inh, HSF1 activator, MITF act, Wnt act)
Cc1ccc2nc(Cl)c(C#N)cc2c1	none (no result: esBAF inh)
C[C@@H]1CN([C@@H](C)CO)C(=O)c2cc(NC(=O)Nc3ccccc3)ccc2O[C@@H]1CN(C)S(=O)(=O)c1ccccc1	none (no result: HSF1 inh, HSF1 activator, MITF act, Wnt act)
Cc1ccc(N2C(=O)SC(N(CC(=O)O)c3cccc(C)c3)C2=O)cc1 (stereo unspecified)	Wnt act 41.2
CC(=O)c1c(C)[nH]c(C(=O)OCC(=O)NCCc2ccc(F)cc2)c1C	none
C[C@H](CO)N1C[C@H](C)[C@@H](CN(C)C(=O)Nc2ccc(F)cc2)Oc2ccc(NS(=O)(=O)c3ccccc3)cc2C1=O	none (no result: HSF1 inh, HSF1 activator, MITF act, Wnt act)
CC(=O)CSc1nc2ccccc2o1	none (no result: MITF act)
Cc1cc(C(=O)COC(=O)c2ccccc2O)c(C)n1Cc1cccs1	HSF1 inh -90
c1ccc(NCc2cccnc2)cc1	none (no result: HSF1 inh, HSF1 activator, Wnt act)
CC(C)NC(=O)CCc1nnc(Cc2cccc(C(F)(F)F)c2)o1	esBAF inh 67.1
O=c1c(N=Nc2ccccc2)c[nH]n1-c1ccccc1	Wnt act 44.9 (no result: HSF1 inh, HSF1 activator, MITF act)
CCCCc1n[nH]c2c1/C(=N/O)CC(c1ccccc1)C2 (stereo unspecified)	none
CN(C(=O)c1ccc2c(c1)CCN2S(C)(=O)=O)c1ccccc1	none
COCCn1c(C)cc(C(=O)CSc2nc3ccccc3c(=O)[nH]2)c1C	none
C=C1CCC[C@]2(C)C[C@H]3OC(=O)C(CNC(C)(CO)CO)[C@H]3CC12 (stereo partly specified)	HSF1 activator 74
N#C/C(=C\C=C\c1ccccc1[N+](=O)[O-])c1nc(-c2ccc3c(c2)OCO3)cs1	none (no result: Wnt act)
CC=Cc1ccc2n(c1=O)C[C@@H]1[C@@H](CO)[C@H](C(=O)NCC3CC3)N(Cc3ccncc3)[C@H]21 (mixture of isomers)	none (no result: HSF1 inh, HSF1 activator, MITF act, Wnt act)
O=C(C=Cc1ccc2c(c1)OCO2)c1ccccc1	esBAF inh 49.9 (no result: HSF1 inh, HSF1 activator)
CCOc1ccc(NC(=O)c2ccc3c(=O)n(-c4ccc(OC)cc4OC)c(=S)[nH]c3c2)cc1	HSF1 inh -81
O=C1/C(=C\c2ccc(O)cc2)SC(=S)N1/N=C/c1ccc(O)cc1	Wnt act 51 (no result: esBAF inh)
C[C@@H]1CN([C@H](C)CO)C(=O)c2cc(NS(=O)(=O)c3cn(C)cn3)ccc2O[C@@H]1CN(C)Cc1ccc(C(F)(F)F)cc1	none (no result: HSF1 inh, HSF1 activator, MITF act, Wnt act)
COc1ccc(-c2cn(-c3ccc(C)c(C)c3)c(=S)[nH]2)cc1OC	none
Cc1ccsc1C1NC(=O)c2c(sc3c2CCCC3)N1 (stereo unspecified)	esBAF inh 50 (no result: Wnt act)
COCC(=O)Nc1ccc2c(c1)C(=O)N(C)[C@H]1CC[C@H](CC(=O)NCc3ccccc3Cl)O[C@@H]1CO2	none (no result: HSF1 inh, HSF1 activator, MITF act, Wnt act)
O=C(c1ccc2c(=O)n(Cc3ccccc3)c(=S)[nH]c2c1)N1CCOCC1	HSF1 inh -87
O=C(COC(=O)c1ccc([N+](=O)[O-])o1)Nc1ccc(N2CCOCC2)cc1	none (no result: HSF1 inh, HSF1 activator)
O=[N+]([O-])c1ccccc1/C=N/N1CCN(c2ccccn2)CC1	esBAF inh 60 (no result: MITF act)
O=C(CSc1ccccc1)NCCc1ccccc1	esBAF inh 52.2
O=C(Nc1sc(-c2ccccc2)cc1C(=O)O)c1ccccc1	Wnt act 34 (no result: esBAF inh)
O=C(NC1CC2CCCC(C1)N2C(=O)Nc1ccccc1Cl)C1CC1 (stereo unspecified)	none
C[C@H](NC(=O)C[C@H]1CC[C@@H]2[C@H](COC[C@H](O)CN2C(=O)Nc2ccccc2)O1)c1ccccc1	none (no result: HSF1 inh, HSF1 activator, MITF act, Wnt act)
CCOC(=O)CSc1nc(-c2ccncc2)ccc1C#N	HSF1 activator 64 (no result: MITF act)
C[C@H](CO)N1C[C@H](C)[C@@H](CN(C)S(=O)(=O)c2ccc(Cl)cc2)OCCCC[C@H](C)Oc2ccc(NC(=O)CCCN(C)C)cc2C1=O	none (no result: HSF1 inh, HSF1 activator, MITF act, Wnt act)
COc1cc(/C=N/NS(=O)(=O)c2ccc(C)cc2)ccc1OCc1cccc(C(=O)O)c1	HSF1 inh -64
COc1cc2c(cc1NC(=O)COC(=O)[C@@H](NS(=O)(=O)c1ccccc1)C(C)C)oc1ccccc12	HSF1 activator 90 (no result: esBAF inh, Wnt act)
O=C(/C=C/c1ccccc1)c1c[nH]c2ccccc12	HSF1 activator 111, Wnt act 46
CCCNC(=O)Nc1ccc2c(c1)OC[C@H](C)N(C(=O)c1ccccc1F)C[C@@H](C)[C@H](OC)CN(C)C2=O	none (no result: HSF1 inh, HSF1 activator, MITF act, Wnt act)
CC(=O)N1c2ccccc2Oc2cc3ccccc3cc21	Wnt act inconclusive (no result: esBAF inh)
Cc1cc(NC(=O)Nc2ccc(Cl)cc2)no1	esBAF inh 47
O=C(Nc1cccc(Cl)c1)N[C@@H]1CC[C@@H](CCNC(=O)C2CC2)O[C@H]1CO	none (no result: HSF1 inh, HSF1 activator, MITF act, Wnt act)
CC(C)NC(=O)Nc1ccc2c(c1)C(=O)N([C@@H](C)CO)C[C@@H](C)[C@@H](CN(C)C(=O)c1ccccc1)OCCCC[C@H](C)O2	none (no result: HSF1 inh, HSF1 activator, MITF act, Wnt act)
CC(=O)c1ccc(NC(=O)CNCc2cccs2)cc1	esBAF inh 54
O=C(O)CSc1c2c(nc3cc(C(=O)NCCN4CCOCC4)ccc13)CCC2	none (no result: esBAF inh, MITF act)
COc1cccc(-c2cc(C(=O)NCc3cccs3)no2)c1	esBAF inh 72, MITF act 134
CC(=O)Nc1ccc(C(=O)NCC(c2ccco2)N(C)C)cc1 (stereo unspecified)	none (no result: esBAF inh)
Cc1ccc(N2C(=O)CC(NNc3nc4ccccc4s3)C2=O)cc1 (stereo unspecified)	none (no result: esBAF inh, Wnt act)
CN1[C@H](C(=O)Nc2nccs2)[C@@H](CO)[C@@H]2Cn3c(ccc(/C=C/c4ccccc4)c3=O)[C@@H]21	none (no result: HSF1 inh, HSF1 activator, MITF act, Wnt act)
CN1c2ccc(Br)cc2[C@H]2[C@H](CCN2C(=O)C2CCOCC2)[C@@H]1CO	none (no result: HSF1 inh, HSF1 activator, MITF act, Wnt act)
Cn1c(/C(C#N)=C(\O)c2ccc(Br)s2)nc2ccccc21	esBAF inh 47
C[C@@H]1CN([C@@H](C)CO)C(=O)c2cc(-c3cccnc3)cnc2O[C@@H]1CN(C)C(=O)Cc1cccnc1	none (no result: HSF1 inh, HSF1 activator, MITF act, Wnt act)
Nc1c(C(=O)Nc2ccccc2)nnn1-c1ccc2c(c1)OCCO2	none
O=C(Nc1ccc2c(c1)CCC2)c1cccs1	HSF1 activator 55, Wnt act 55 (no result: esBAF inh)
Cc1cc2ccccc2c(=O)n1CC(=O)Nc1ccc2c(c1)OCO2	HSF1 inh -68 (no result: Wnt act)
COc1ccc(NC(=O)N(C)C[C@H]2Oc3ccc(NC(=O)Cc4cn(C)c5ccccc45)cc3CC(=O)N([C@H](C)CO)C[C@@H]2C)cc1	none (no result: HSF1 inh, HSF1 activator, MITF act, Wnt act)
COCc1cn(CC[C@@H]2CC[C@H](NC(=O)Nc3ccc4c(c3)OCO4)[C@H](CO)O2)nn1	none (no result: HSF1 inh, HSF1 activator, MITF act, Wnt act)
